Laboratory results as given in PubChem BioAssay (NCI).
The panel holds about 79,000 compounds, 15% with a hit somewhere; the sample as a whole holds those more often. Cut-off read from the data, not from the text of the source: active = growth inhibition above about 70%; inactive = the rest.

How the values were obtained:
[1] = NCI Yeast Anticancer Drug Screen. Data for the rad50 strain (AID 155);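 note: 0% = growth of vehicle-only cultures of the same strain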; settings: S. cerevisiae rad50 strain growth inhibition; at 50.0 µM; hits give high values
In short: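 Inhibition values express reduced yeast growth in compound-treated cultures relative to vehicle-treated controls.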

[2] = NCI Yeast Anticancer Drug Screen. Data for the mec2-1 strain (AID 157); settings: S. cerevisiae mec2-1 strain, at 50.0 µM, hits give high values
In short: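 Mutant yeast (mec2-1) grown with compound; growth inhibition relative to vehicle control reported.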

[3] = NCI Yeast Anticancer Drug Screen. Data for the sgs1 mgt1 strain (AID 161);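 note: 0% = growth of cultures given vehicle only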; settings: S. cerevisiae sgs1 mgt1 strain, at 50.0 µM, hits give high values
In short: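 Yeast cells carrying a defined DNA-repair defect were exposed to test compounds. Growth inhibition was measured relative to vehicle-treated controls.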

[4] = NCI Yeast Anticancer Drug Screen. Data for the cln2 rad14 strain (AID 165);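 note: 0% = growth equal to vehicle treated cultures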; settings: S. cerevisiae cln2 rad14 strain, at 50.0 µM, hits give high values
In short: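 Readout is yeast growth inhibition versus vehicle-treated controls, using a strain with cln2 and rad14 alterations exposed to compound.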

[5] = NCI Yeast Anticancer Drug Screen. Data for the bub3 strain (AID 167); settings: S. cerevisiae bub3 mutant strain, at 50.0 µM, hits give high values
In short: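 Steps: expose the mutant yeast strain to compound; grow alongside vehicle-treated cultures; measure growth; express inhibition against the vehicle cultures.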

[6] = NCI Yeast Anticancer Drug Screen. Data for the mlh1 rad18 strain (AID 175); settings: S. cerevisiae mlh1 rad18 strain growth inhibition; at 50.0 µM; hits give high values
In short: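 Genetically defined yeast (DNA repair-deficient) exposed to compounds; growth inhibition determined relative to vehicle.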

Measured: growth inhibition

Nc1ccc(N(S(=O)(=O)c2ccccc2)S(=O)(=O)c2ccccc2)nc1
inactive: [1] 27.4% | [2] 6.3% | [3] 11.1% | [4] -4.45% | [5] 2.25% | [6] 17.7%

CC(=O)OCC1OC(OC(C)=O)C(NC(=S)N(C)N=O)C(OC(C)=O)C1OC(C)=O (stereo not given)
inactive: [1] 0.65% | [2] -8.4% | [3] -16.9% | [4] 12.4% | [5] -19.3% | [6] -40.3%

C[N+](C)(C)CCCc1ccc2oc3ccccc3c2c1
inactive: [1] 21.8% | [2] 8.65% | [3] 7.35% | [4] 6.15% | [5] 0.7% | [6] 7.95%

Cc1cccnc1Br
inactive: [1] -25.2% | [2] -9.85% | [3] -5.05% | [4] -29.6% | [5] -5.65% | [6] -26.1%

COC(=O)/C(C#N)=C/c1ccc2c(c1)OCO2
inactive: [1] 12.4% | [2] 7.65% | [3] 16.1% | [4] 11.2% | [5] 35.9% | [6] 28.2%

O=S(=O)(O)c1cc(S(=O)(=O)O)c2c(N=Nc3cccc4ccccc34)c(O)ccc2c1
inactive: [1] 0.8% | [2] -9.25% | [3] -35.5% | [4] -18.1% | [5] -35.9% | [6] 1.55%

N=c1ncn(C/C=C/c2ccccc2)c2nc[nH]c12
inactive: [1] -12.7% | [2] -28.4% | [3] -8.55% | [4] -11.4% | [5] -63.3% | [6] 5%

CC(C)CC(N)C(=O)NC(Cc1cc2ccccc2[nH]1)C(=O)O (stereo not given)
inactive: [1] 2.4% | [2] -6.25% | [3] 7.3% | [4] -17.9% | [5] 5.2% | [6] -0.4%

CCOC(=O)Nc1ccc(C2SCCN2C(=O)Nc2ccc(Cl)cc2)cc1 (stereo not given)
inactive: [1] -9.5% | [2] -14.3% | [3] -9.45% | [4] -5.65% | [5] -7.7% | [6] -11.3%

C=CCc1nc2c([nH]1)c(=O)n(C)c(=O)n2C
inactive: [1] 33.5% | [2] -2.2% | [3] 37.6% | [4] 11.7% | [5] -6.8% | [6] 18.6%

CCOc1cc2ccc3c4cc(OC)c(OC)cc4cnc3c2cc1OCC
inactive: [1] -16.9% | [2] -17.4% | [3] -12.7% | [4] -0.4% | [5] -9.4% | [6] -18.9%

Oc1cccc2nc3ccccc3cc12
inactive: [1] 4.3% | [2] 1.15% | [3] 16.2% | [4] -10% | [5] 3% | [6] 9.6%

Cc1cc(C)c(Br)c(C)c1
inactive: [1] 1.55% | [2] 0.45% | [3] -2% | [4] -20.2% | [5] -4.95% | [6] -12.7%

O=c1c2ccccc2c(=O)c2c1ccc1[nH]c3ccccc3sc12
inactive: [1] -7.15% | [2] -1.75% | [3] 7.6% | [4] -20.1% | [5] 6.2% | [6] -6.6%

O=C(Nc1ccccc1)C1CC=C2CCC3OC(=O)C1C23 (stereo not given)
inactive: [1] -11.4% | [2] -16.7% | [3] -23.4% | [4] -16% | [5] -14.7% | [6] -18.1%

c1ccc(C2=NOCC3(c4ccccc4)OC23)cc1 (stereo not given)
inactive: [1] 7.85% | [2] 11.8% | [3] 20.7% | [4] -14.8% | [5] 14.2% | [6] 11.3%

NC(=O)C1=CNCCC1
inactive: [1] -1.15% | [2] -6.05% | [3] -6.35% | [4] 12.3% | [5] 10.7% | [6] 14.7%

CC(=O)/C=C\C1CC2C=CC1C2 (stereo not given)
inactive: [1] -11.6% | [2] -10.2% | [3] 3.65% | [4] 17.1% | [5] -20.4% | [6] 31.6%

Cc1ncc(C(=O)O)c(CO)c1N
inactive: [1] 7.45% | [2] -15.9% | [3] -14.8% | [4] 13.3% | [5] -18.4% | [6] 4.8%

CN1CC2(CO)C(c3ccccn3)N(C)C(c3ccccn3)C(CO)(C1)C2O (stereo not given)
inactive: [1] 2.5% | [2] 16.4% | [3] -10.7% | [4] -6.2% | [5] -0.6% | [6] 10.8%
